# Source: PubChem BioAssay
# Sampled rows, rich in hits. Any-hit rate of the full collection: about 2.9%.
# PAFAH1B3 inh: PAFAH1B3 enzyme inhibitors, primary screen, biochemical, fluorescence polarization, human; recombinant PAFAH1B3, FP-rhodamine probe; inhibition, % at 3.39 µM; 340,000 tested, 0.28% active; AID 492972, 2010;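 active = inhibition above the screen-wide average of all tested compounds plus 3 SD, cut at about 25% in these data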;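 also: 0% = enzyme with DMSO only and 100% = wells lacking PAFAH1B3 protein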
# Target sequence (Q15102 whole entry, looked up): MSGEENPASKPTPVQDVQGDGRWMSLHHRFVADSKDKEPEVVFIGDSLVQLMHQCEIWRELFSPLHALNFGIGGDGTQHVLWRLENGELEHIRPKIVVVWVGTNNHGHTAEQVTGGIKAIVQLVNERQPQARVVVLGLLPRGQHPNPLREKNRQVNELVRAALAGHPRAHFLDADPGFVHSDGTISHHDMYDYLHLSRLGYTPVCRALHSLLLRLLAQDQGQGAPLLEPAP
# pPAFAH FP inh: pPAFAH enzyme inhibitors, primary screen, biochemical, fluorescence polarization, human. 330,000 tested, 1.5% active. Platelet-activating factor acetylhydrolase (Homo sapiens), Q13093. AID 463082, 2010. inhibition, % at 3.39 µM. recombinant pPAFAH, FP-rhodamine probe fluorescence polarization;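 active = inhibition above the mean inhibition across the screen plus 3 SD, cut at about 25% in these data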;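 also: inhibitors block binding of the rhodamine activity-based probe so polarization drops; 0% = enzyme with DMSO and 100% = wells lacking pPAFAH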
# PAFAH1B2 inh: PAFAH1B2 enzyme inhibitors, primary screen, biochemical, fluorescence polarization, human; recombinant PAFAH1B2, FP-rhodamine activity probe; inhibition, % at 3.39 µM; 340,000 tested, 1.2% active; AID 492953, 2010;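 active = inhibition above the mean of all tested compounds plus 3 SD, cut at about 24% in these data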;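 also: 0% = enzyme with DMSO and 100% = wells lacking PAFAH1B2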
# Target sequence (P68402 whole entry, looked up): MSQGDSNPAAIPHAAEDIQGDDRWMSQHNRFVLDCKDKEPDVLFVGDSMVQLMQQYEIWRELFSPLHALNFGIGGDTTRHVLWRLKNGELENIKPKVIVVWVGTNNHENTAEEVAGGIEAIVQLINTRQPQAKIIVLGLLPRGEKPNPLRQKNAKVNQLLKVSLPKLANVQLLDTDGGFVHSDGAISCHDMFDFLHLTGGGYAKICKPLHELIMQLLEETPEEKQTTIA
# LYPLA1 inh: LYPLA1 inhibitors, primary screen, counter-screen for PME1 inhibitor project, biochemical, fluorescence polarization, FP-Rh probe ABPP. inhibition, % at 5.9 µM. AID 2174, 2009. Acyl-protein thioesterase 1 (Homo sapiens), O75608. 320,000 tested, 0.16% active. recombinant LYPLA1;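 active = inhibition above the mean of all tested compounds plus 3 SD, set per campaign, cut at about 14% in these data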;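 also: inhibitors block serine hydrolase probe labeling of LYPLA1 so polarization falls; 0% = enzyme with DMSO and 100% = wells lacking LYPLA1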
# LYPLA2 inh: LYPLA2 inhibitors, primary screen, counter-screen for PME1 inhibitor project, biochemical, fluorescence polarization, FP-Rh probe ABPP | Acyl-protein thioesterase 2 (Homo sapiens), O95372 | recombinant LYPLA2 | inhibition, % at 5.9 µM | 320,000 tested, 0.38% active | AID 2177, 2009;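 active = inhibition above the screen-wide mean plus 3 SD, limit set per campaign, cut at about 26% in these data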;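 also: 0% = LYPLA2 with DMSO and 100% = wells lacking LYPLA2 enzyme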
# PAFAH2 FP inh: PAFAH2 enzyme inhibitors, primary screen, biochemical, fluorescence polarization, human; inhibition, % at 3.39 µM; recombinant PAFAH2, FP-rhodamine activity probe; 340,000 tested, 0.99% active;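 active = inhibition above the mean over all tested compounds plus 3 SD, cut at about 30% in these data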;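 also: inhibitors block probe labeling of enzyme so polarization drops; 0% = enzyme with DMSO and 100% = wells lacking PAFAH2 protein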
# pPAFAH FP conf: pPAFAH (PLA2G7) enzyme inhibitors, confirmation, biochemical, fluorescence polarization, human | shares compounds with pPAFAH FP inh | recombinant pPAFAH, FP-Rh probe fluorescence polarization | inhibition, % at 3.39 µM | 2,300 tested, 72% active | AID 463230, 2010;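 active = mean inhibition of the triplicate above the hit cutoff set for the earlier primary screen, cut at about 25% in these data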;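 also: 0% = enzyme with DMSO and 100% = wells lacking pPAFAH enzyme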
# Starred values were filed as active, the others as inactive; · = no result shown.
SMILES,PAFAH1B3 inh,pPAFAH FP inh,PAFAH1B2 inh,LYPLA1 inh,LYPLA2 inh,PAFAH2 FP inh,pPAFAH FP conf
CCc1ccc(NC(=O)Nc2cc(C(=O)NCC3CCCO3)ccc2N2CC3CC(C2)c2cccc(=O)n2C3)cc1 (stereo unspecified),6.1,87.4*,0.4,5.3,9.5,17.7,93.5*
O=C(Nc1ccc(CN2CCCCC2)cc1)c1cccc(Br)c1,4.2,-1.6,4.6,-0.1,7.9,2.3,·
CCc1nnc(NS(=O)(=O)c2ccc(Nc3ccc([N+](=O)[O-])c4nonc34)cc2)s1,14.3,15.1,7.1,5.4,15.9,14.0,·
N#Cc1sc2nc(-c3ccccc3)cc(-c3ccco3)c2c1N,34.1*,42.6*,4.5,-5.7,1.9,23.4,14.6
Cc1ccc(NC2=C/C(=N/S(=O)(=O)c3cccs3)c3ccccc3C2=O)cc1,44.8*,53.2*,1.0,-1.0,-2.7,4.1,65.1*
COc1cc(OC)cc(C(=O)NC(=S)N2CCCCC2c2cccnc2)c1 (stereo unspecified),1.2,-2.2,7.1,3.3,0.6,-2.4,·
Cc1cc(C)n2c(SC/C(O)=C(\C#N)c3nc4ccccc4[nH]3)nnc2n1,3.8,34.6*,5.4,-2.0,-2.0,9.2,23.6
O=C(O)CN1C(=O)/C(=C\c2cccc(OCc3ccccc3F)c2)SC1=S,9.8,-13.6,11.6,0.1,-0.1,10.6,·
Cc1oc2c(O)c(O)ccc2c(=O)c1-c1cnn(-c2ccccc2)c1,6.0,50.8*,1.2,-10.6,0.9,33.0*,59.6*
COC(=O)c1c(NC(=O)/C=C/C(=O)O)sc(C)c1-c1ccc(C)c(C)c1,9.3,43.7*,3.2,2.4,5.7,10.2,28.0*
COc1cccc(OC)c1-c1nn2c(-c3cc(-c4ccccc4)n[nH]3)nnc2s1,-2.0,37.2*,0.4,-0.3,12.4,42.3*,45.9*
O=C1C(Nc2ccccc2)=C(NS(=O)(=O)c2ccccc2)C(=O)c2ccccc21,7.7,10.1,20.3,-1.3,7.5,7.0,·
O=C(COc1ccc(Cl)cc1)Nc1ccc(N2CCN(C(=O)c3ccco3)CC2)cc1,8.6,16.9,-1.1,1.1,6.2,10.6,·
O=c1cc2oc3cc(O)c(O)cc3c(-c3ccccc3[N+](=O)[O-])c-2cc1O,13.1,87.6*,17.4,-3.8,-1.8,56.8*,83.2*
CC(=O)C(C(C)=O)c1c(Cl)c(O)c(O)c2c(C(=O)c3ccccc3)coc12,-9.4,58.9*,0.3,-1.5,-1.5,9.7,45.4*
Nc1cccc2nc3ccccc3cc12,-1.3,-2.5,0.3,-1.7,-4.3,5.0,·
Cc1c(NS(=O)(=O)c2cc(C(=O)NCCN(C)C)ccc2Cl)c(=O)n(-c2ccccc2)n1C,5.3,51.5*,2.5,-0.8,2.5,1.6,-6.7
CCCCn1c(SCC(=O)N(CC)C2CCS(=O)(=O)C2)nc2cc(S(N)(=O)=O)ccc21 (stereo unspecified),3.3,2.1,6.3,-1.6,0.3,-2.1,·
O=C1c2ccccc2C(=O)c2cc(S(=O)(=O)Nc3ccccc3)ccc21,10.7,36.5*,6.0,-2.1,2.6,17.9,34.1*
Oc1c(Br)cc(C=Nc2ccc3nc(-c4ccccc4)[nH]c3c2)c(O)c1Br,·,43.8*,·,-23.0,-20.8,·,34.8*
CC(=O)N1CCN(c2ccc(NCc3ccc(-c4cccc(Cl)c4)o3)cc2)CC1,8.1,41.5*,0.2,·,·,6.8,46.1*
COC(=O)c1ccccc1NC1=C/C(=N\S(=O)(=O)c2ccc(C(=O)O)cc2)c2ccccc2C1=O,70.9*,37.0*,52.6*,13.4,26.4*,71.8*,39.4*
COc1ccc(-c2oc3ccc(-c4ccc5c(c4)OCO5)cc3c2C#CC2(O)CCCCC2)cc1,-8.9,-0.6,-6.6,-17.9,-27.8,-15.8,·
